Bioassay records from PubChem BioAssay.
Hits are enriched below; roughly 8.2% of the tested compounds scored in any of these assays.
KB-3-1 tox: kills parental KB-3-1 adenocarcinoma cells. KB-3-1 viability, CellTiter-Glo ATP luminescence, 72 h. Potency, µM (series often up to 46.1 µM), usual class: cytotoxic. 1.4% of 400,000 active. AID 1347075; further: on the % scale 0 is the no-effect control and ±100 the full control effect; nearly all actives have a fitted effect of over 60% in size
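Viability of parental KB-3-1 cells, measured by CellTiter-Glo luminescence, followed a 72 h incubation at 37 °C with pinned compounds in phenol-red-free DMEM containing 10% FBS.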
KB-V1 MDR tox: KB-V1 MDR subline cytotoxicity. KB-V1 MDR cells viability, CellTiter-Glo, 72 h. Potency, µM (top dose mostly 46.1 µM), actives largely listed as cytotoxic. 3.4% of 400,000 active; further: on the % scale 0 is the no-effect control and ±100 the full control effect; nearly all actives have a fitted effect of over 60% in size
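In this primary screen, KB-V1 cells overexpressing P-gp are incubated with library compounds (lowest to highest concentration) for 72 h at 37 degrees C before a luminescent ATP viability read.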
SW480 rerep: DNA re-replication induction in SW480 cells; AID 624297; 1.8% of 340,000 active; SW480 DNA re-replication, Hoechst DNA content imaging, 48 h; Potency, µM (highest dose often 46.1 µM), without a hit: top-dose re-replication activation, actives largely listed as activators; further: % of control where 0% means no effect; nearly all actives have a fitted effect of over 55% in size
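Compounds, transferred as 23 nL by pin tool, were incubated with cells for 48 hr; DNA content per nucleus was then quantified by Hoechst staining and fluorescence plate imaging.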
MCF10A rerep: inducers of DNA re-replication in MCF 10A breast cells | MCF 10A DNA re-replication, Hoechst nuclear intensity, 48 h | Potency, µM (top dose mostly 46.1 µM), for the others: at the highest dose activity, positive = re-replication, usual class: activators | 2.9% of 350,000 active; further: % of control where 0% means no effect; nearly all actives have a fitted effect of over 50% in size
ELG1 repair inh: blocks ELG1-dependent DNA repair in HEK293T cells; AID 504467; HEK293T ELG1-luciferase reporter, luminescence, 16 h; DNA damage induced by 5-fluorouridine; Potency, µM (top dose mostly 46.1 µM), for inactives: at the top dose activity change, negative = inhibition, most hits filed as inhibitors; 2.3% of 330,000 active; further: on the % scale 0 is the no-effect control and ±100 the full control effect; nearly all actives have a fitted effect of over 55% in size
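Overnight (16 hr) co-exposure of 2,000 cells/well to 5-fluorouridine and compound at 37 °C preceded detection. Luciferase was quantified via ONE-Glo luminescence; loss of signal denotes inhibition.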
Active calls of the source: *; i = inactive; ? = inconclusive; . = no result shown; ! = not active in a repeat; [ ] = dose if it differs, or a comment. The call rests on the fitted dose curve; in most records, active means well fitted curve in the direction sought with a large enough effect; inconclusive means small, poorly fitted or top-dose-only effect, or another doubt; inactive means no such curve, though single readings can be large; an effect the other way counts as inactive or inconclusive. Potency means the concentration at half of the fitted maximal effect.

SMILES	KB-3-1 tox	KB-V1 MDR tox	SW480 rerep	MCF10A rerep	ELG1 repair inh
O=C(COC(=O)Cc1ccc(Cl)c(Cl)c1)NCCc1ccccc1	i	i	.	.	.
O=C(NCCc1csc(-c2cccnc2)n1)c1cccc(Cl)c1	i	?	9%	-3%	?
CCOc1ccc(N2C(=O)/C(=C/c3ccccc3)N=C2SC)cc1	i	i	7%	5.8µM*	?
Cc1ccc(S(=O)(=O)N2C[C@H]3C(=O)C[C@@H](c4ccc(Cl)cc4)N(S(=O)(=O)c4ccc(C)cc4)[C@H]3C[C@H]2c2cccc3ccccc23)cc1	i	i	.	.	.
CCN(CC(=O)Nc1ccc2c(c1)OCCO2)CC(=O)Nc1ccccc1C(F)(F)F	i	12µM*	-5%	6%	10%
Cc1cc(NC(=O)c2ccccc2F)n(-c2nc3ccccc3[nH]2)n1	?	15µM*	5%	?	16µM*
CCCn1c(SCC(=O)Nc2ccccc2C(=O)NC2CC2)n[nH]c1=O	i	i	1%	4%	19%
CCOc1ccc(/C=C/c2[nH]c(=O)[nH]c(=O)c2[N+](=O)[O-])cc1	i	i	-2%	?	0%
CN(C)S(=O)(=O)c1cccc(C(=O)Nc2ccc(Cl)cn2)c1	i	23µM*	4%	-2%	?
CN(C)CCNC(=O)C(=O)Nc1ccc2c(c1)N(S(=O)(=O)c1cccs1)CCC2	6.5µM*	?	18µM*	?	?
CCOc1ccc(C(=O)c2cc([N+](=O)[O-])ccc2N2CCOCC2)cc1	0.029µM*	?	0.058µM*	?	-3%
COc1ccc(-c2cnc3c(NC=O)cc(-c4cc(OC)c(OC)c(OC)c4)cn23)cc1OC	?	23µM*	.	.	.
COc1ccc(COC(=O)c2sc3nc4n(c(=O)c3c2C)CCC4)cc1	i	8.2µM*	-1%	26%	-21%
COc1ccc(N2C(=O)CC(Cc3ccccc3)C2=O)cc1 (stereo unspecified)	i	?	1%	580%[0.0737 µM]	16%
CCOc1ccc2nc(NC(=O)c3cnccn3)sc2c1	i	i	1%	-5%	?
CC(=O)Cc1nsc(NC(=O)c2ccc(-c3cccc(C(F)(F)F)c3)o2)n1	?	5.8µM*	?	13µM*	4%
COc1ccc(C(=O)c2[nH]c(N)c(C(=O)NCCc3c[nH]c4ccccc34)c2-c2ccc(Br)cc2)cc1	i	?	.	.	.
CC(=O)c1c(C)[nH]c(C(=O)OCc2ccc(Br)cc2)c1C	?	6.5µM*	-5%	16%	18µM*
O=S(=O)(NCC(Nc1ccc(Cl)cc1)c1ccccc1)c1ccc(Cl)cc1 (stereo unspecified)	?	?	?	3.3µM*	-2%
Cc1ccc(OCc2nnc(SCc3cc(=O)[nH]c4ccccc34)n2-c2ccccc2)cc1	i	i	5%	1%	?
O=C(Nc1ccccc1)c1nc[nH]c1C(=O)NCCCCNC(=O)c1[nH]cnc1C(=O)Nc1ccccc1	i	?	6%	-3%	?
CCCCCOC(=O)c1ccc(OC(=O)c2sc3ncn(Cc4cccc(F)c4)c(=O)c3c2C)cc1	i	i	.	.	.
CCN(CC(=O)Nc1ccc(C(=O)Nc2ccc(OC)cc2)cc1)Cc1nc2ccccc2c(=O)[nH]1	i	i	-19%	-3%	6.5µM*
COCCn1nnnc1C(c1cc2cc(OC)ccc2[nH]c1=O)N1CCC(Cc2ccccc2)CC1 (stereo unspecified)	?	?	19%	?	?
Cc1cccc(NC(=O)[C@H](Cc2c[nH]c3ccccc23)NC(=O)[C@@H]2Cc3ccccc3CN2)c1	5.8µM*	i	21µM*	16µM*	?
SMILES	KB-3-1 tox	KB-V1 MDR tox	SW480 rerep	MCF10A rerep	ELG1 repair inh
CN(CC(=O)Nc1ccccc1Cl)C(=O)COC(=O)c1nc(Cl)c(Cl)c(Cl)c1Cl	?	i	?	5.8µM*	?
O=C(CCC(=O)c1cccs1)OCc1ccc([N+](=O)[O-])cc1	i	i	-4%	0%	7%
CC1(C(=O)NS(=O)(=O)Cc2cccc(Cl)c2)CCN1C(=O)C1CCCCC1 (stereo unspecified)	i	i	.	.	.
CCC(=O)Nc1cc(-c2nc3cc(C)cc(C)c3o2)ccc1C	i	i	.	.	.
COc1cc(C(=O)N2CCCN(c3nc4cc(C)ccc4cc3C#N)CC2)cc(OC)c1OC	i	18µM*	-5%	?	?
CN(C)C(=O)CCSC(SCCC(=O)O)c1cccc(/C=C/c2ccc3ccc(Cl)cc3n2)c1 (stereo unspecified)	.	.	-9%	?	.
Cc1ccc(CN2CCSc3ccc(C(=O)N4CCN(c5cccc(C)c5C)CC4)cc32)cc1	i	?	.	.	.
Cc1cc(C)nc(N2CCCC(C(=O)NCCc3cccc(F)c3)C2)n1 (stereo unspecified)	i	18µM*	-8%	-1%	-6%
COc1cccc(-c2cc(C(=O)NCc3ccco3)c3ccccc3n2)c1	i	i	6%	?	?
N#Cc1nc(COc2ccc(-c3ccccc3)cc2)oc1NCCCN1CCOCC1	?	i	?	11µM*	-29%
NC(=O)C1CCN(CCS(=O)(=O)c2ccc(Cl)cc2)CC1	i	i	18µM*	?	11%
COC(=O)C1=NNC(C(=O)OC)C1c1ccccc1 (stereo unspecified)	i	i	-5%	1%	.
C=CCN(CC=C)C(=S)NC(=O)c1ccc([N+](=O)[O-])cc1	?	?	3.7µM*	?	-22%
CNC(=S)N1N=C(c2ccc(OC)cc2)CC1c1ccccc1Cl (stereo unspecified)	i	i	-12%	14%	?
S=C1Cc2ccccc2C(c2ccc(Cl)cc2)N1 (stereo unspecified)	i	i	?	16µM*	-14%
COc1ccc(/C=N/NC(=O)c2cc3cc(OC)c(OC)cc3[nH]2)cc1	i	i	-3%	-7%	-28%
O=C(CSc1nnc(-c2ccco2)n1Cc1ccccc1)c1ccc(F)cc1	i	9.2µM*	3%	9%	6%
COC(=O)c1sc2ccccc2c1NC(=O)c1ccc(S(=O)(=O)N2CCCCC2C)cc1 (stereo unspecified)	i	16µM*	3%	17%	-7%
COc1cc(NC(=O)COc2cc(O)c3c(c2)OC(C)(C)CC3=O)cc(OC)c1OC	i	?	-4%	-10%	10µM*
O=C(c1cc(-c2cccs2)nc2ccccc12)N1CCN(S(=O)(=O)c2cccc(F)c2)CC1	i	i	2%	19%	?
COc1ccc(-c2cc3ccc(O)c(CN4CCOCC4)c3oc2=O)cc1OC	i	?	.	.	.
CC(NC(=O)Cc1ccc(NS(=O)(=O)c2cccc(C(F)(F)F)c2)cc1)c1ccccn1 (stereo unspecified)	?	21µM*	-7%	12%	1%
O=[N+]([O-])c1cc(Cl)cc(/C=N/NC(=S)Nc2ccc(S(=O)(=O)N3CCOCC3)cc2)c1O	?	i	?	-3%	13µM*
COc1ccc(NC(=O)CSc2nnc(-c3ccc(OC)cc3)s2)cc1	i	i	.	.	.
